# Measurements taken from PubChem BioAssay (NCI).
# The panel holds about 83,000 compounds, 20% with a hit somewhere; the sample as a whole holds those more often.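 Note: values are percent growth. 100 is the growth of untreated cells, values between 100 and 0 indicate rising inhibition; between -100 and 0 indicates cell death.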 Activity calls are given as the source filed them. Rule for the calls: active = growth percent below 10; inactive = the rest.
# Test system: NCI-H23 lung
# Test: NCI-60 one-dose screen, 48 h (100 = growth as untreated, 0 = no growth, -100 = all killed)
# Details: 10 µM
row,Compound,growth
1,COc1cc2c3c(n(CCCNCCO)c(=O)c2cc1OC)-c1nc2c(cc1C3=O)OCO2,-45% (active)
2,COc1ccc2[nH]cc(/C=N/Nc3ccc(Br)cn3)c2c1,36.6% (inactive)
3,O=C(Cn1cc(CSc2nnc3oc4ccccc4n23)nn1)Nc1cccc(Cl)c1,60.2% (inactive)
4,O=C(NO)c1ccc(Cn2ccc3c(Nc4ccccc4)ncnc32)cc1,-87.2% (active)
5,COc1ccc(-c2nc(-c3ccccc3)c(-c3ccccc3)n2-c2ccc(S(=O)(=O)Nc3ncccn3)cc2)cc1OC,94.8% (inactive)
6,O=C(CSc1ccc(-c2ccc(Cl)cc2)nn1)Nc1ccc(Cl)c(C(F)(F)F)c1,73.6% (inactive)
7,CC1(C)[C@@H](NCO)CC[C@]2(C)[C@H]3C(=O)C=C4[C@@H]5C[C@](C)(CO)CC[C@]5(C)CC[C@@]4(C)[C@]3(C)CC[C@@H]12,66.5% (inactive)
8,Cn1cc(-c2cc(N)n3nc(-c4c[nH]c5ccc(Br)cc45)cc3n2)c2cccnc21,-84% (active)
9,Nc1nnc(-c2c[nH]c3ncccc23)c(-c2c[nH]c3ccc(Br)cc23)n1,57.1% (inactive)
10,N#Cc1ccc(-c2nn(-c3ccc(C(=O)O)cc3)cc2CNc2ccc(Cl)cc2)cc1,73.3% (inactive)
11,O=C(c1ccc(O)cc1)C1[C@H](c2ccccc2Br)[C@@H](c2ccccc2)NC12C(=O)Nc1ccc(Cl)cc12 (some centres undefined),-34.8% (active)
12,COc1nccnc1NS(=O)(=O)c1ccc(NC2=C(Cl)C(=O)c3nc(C)ccc3C2=O)cc1,83.7% (inactive)
13,CCOC(=O)C1=C(N)N(c2ccc(Cl)cc2)C2=C(C(=O)CC(C)(C)C2)C1c1ccc(N2CCOCC2)cc1 (centres undefined),105% (inactive)
14,CN(C(=O)c1ccc(C(C)(C)C)cc1)c1sc2c(c1C#N)CCC(=O)C2,-29.1% (active)
15,Cc1cc(C)nc(SCC(=O)Nc2ccc(S(N)(=O)=O)cc2)n1,100% (inactive)
16,COc1ccc2[nH]c(O)c(N=NC(=O)c3cc(-c4ccc(C)cc4)nc4ccccc34)c2c1,86% (inactive)
17,O=C1Nc2ccc(Cl)cc2/C1=C/c1cccc(OCc2ccccn2)c1,15.4% (inactive)
18,Nc1nc(-c2ccccc2)cs1,42% (inactive)
19,COc1ccc2c3nc4cc(C)c(C)cc4nc3n(CCN(C)C)c2c1,8.28% (active)

row,Compound,growth
1,O=C(c1ccc(Cl)cc1)C1[C@H](c2ccc(Br)cc2)[C@@H](c2ccccc2)NC12C(=O)Nc1ccc(Cl)cc12 (some centres undefined),-83.6% (active)
2,CC(=O)Nc1ccc(-c2cn(-c3cccc(C(=O)Nc4ccc(Cl)c(C(F)(F)F)c4)c3)nn2)cn1,-67.6% (active)
3,COc1ccc2nc(Cl)c(-c3cc(-c4ccccc4)nc(N)n3)cc2c1,37.7% (inactive)
4,CN1CCN(c2ccc(Nc3nc(NCCCNC(=O)C4CCCCC4)c4sccc4n3)cc2)CC1,60.3% (inactive)
5,COc1ccc(NC(=O)CSc2nnc(-c3ccc4nc(-c5ccc(Cl)cc5)[nH]c4c3)o2)cc1,-9.49% (active)
6,CCCCCc1ccc(S(=O)(=O)Nc2cc(-c3csc(N(C)C(C)=O)n3)ccc2N2CCN(C)CC2)cc1,44.3% (inactive)
7,COc1ccc(NC(=O)Nc2ccc(OCC(=O)N=Nc3c(O)[nH]c4ccc([N+](=O)[O-])cc34)cc2)cc1,59.5% (inactive)
8,O=S(=O)(Nc1ncccn1)c1ccc(-n2c(-c3ccccc3)nc(-c3ccccc3)c2-c2ccccc2)cc1,95.4% (inactive)
9,O=c1oc2ccc(-c3ccc(F)cc3F)cc2c(=O)n1-c1ccc(Cl)c(C(F)(F)F)c1,-42.7% (active)
10,CN1CCN(Cc2ccc(C(=O)Nc3cccc(Nc4ccc5c(O)cccc5n4)c3)cc2C(F)(F)F)CC1,-69.8% (active)
11,O=C(c1ccc(-n2c(=O)[nH]c3ccccc3c2=O)cc1)N1CCOCC1,116% (inactive)
12,Cc1ccc(C(=O)Nc2ccc(-n3c(C)nc4c(cnn4-c4ccccc4)c3=O)cc2)cc1,53.6% (inactive)
13,O=C(Nc1ccccc1)Nc1nc2ccccc2s1,78.5% (inactive)
14,COc1cc2c(c(OC)c1OC)C(=O)CC(c1cccc(NC(=O)c3cccc(N)c3)c1)O2 (centres undefined),91.1% (inactive)
15,CCN1CCN(Cc2ccc(C(=O)Nc3cccc(-c4cn(-c5ccc6oc(=O)ccc6c5)nn4)c3)cc2C(F)(F)F)CC1,-100% (active)
16,CCOC(=O)C1NN(c2ccc(S(N)(=O)=O)cc2)c2nc3nc(-c4cccs4)cc(-c4cccs4)c3c(=O)n21 (centres undefined),96.6% (inactive)
17,O=c1c2ccccc2nc(COc2ccccc2)n1/N=C/c1ccc(N2CCCC2)cc1,85% (inactive)
18,COc1ccc(-c2ccc(/C=N/NC(=O)c3[nH]c4ccc(Br)cc4c3-c3ccccc3)s2)cc1,68.8% (inactive)

# Test system: NCI-H226 lung
# Test: as above
# Details: 10 µM
row,Compound,growth
1,COc1cc2c3c(n(CCCNCCO)c(=O)c2cc1OC)-c1nc2c(cc1C3=O)OCO2,-88.5% (active)
2,COc1ccc2[nH]cc(/C=N/Nc3ccc(Br)cn3)c2c1,40% (inactive)
3,O=C(Cn1cc(CSc2nnc3oc4ccccc4n23)nn1)Nc1cccc(Cl)c1,65% (inactive)
4,O=C(NO)c1ccc(Cn2ccc3c(Nc4ccccc4)ncnc32)cc1,32% (inactive)
5,COc1ccc(-c2nc(-c3ccccc3)c(-c3ccccc3)n2-c2ccc(S(=O)(=O)Nc3ncccn3)cc2)cc1OC,75.1% (inactive)
6,O=C(CSc1ccc(-c2ccc(Cl)cc2)nn1)Nc1ccc(Cl)c(C(F)(F)F)c1,76.1% (inactive)
7,CC1(C)[C@@H](NCO)CC[C@]2(C)[C@H]3C(=O)C=C4[C@@H]5C[C@](C)(CO)CC[C@]5(C)CC[C@@]4(C)[C@]3(C)CC[C@@H]12,68% (inactive)
8,Cn1cc(-c2cc(N)n3nc(-c4c[nH]c5ccc(Br)cc45)cc3n2)c2cccnc21,-71.2% (active)
9,Nc1nnc(-c2c[nH]c3ncccc23)c(-c2c[nH]c3ccc(Br)cc23)n1,63.6% (inactive)
10,N#Cc1ccc(-c2nn(-c3ccc(C(=O)O)cc3)cc2CNc2ccc(Cl)cc2)cc1,85% (inactive)
11,O=C(c1ccc(O)cc1)C1[C@H](c2ccccc2Br)[C@@H](c2ccccc2)NC12C(=O)Nc1ccc(Cl)cc12 (some centres undefined),-7.3% (active)
12,COc1nccnc1NS(=O)(=O)c1ccc(NC2=C(Cl)C(=O)c3nc(C)ccc3C2=O)cc1,93.4% (inactive)
13,CCOC(=O)C1=C(N)N(c2ccc(Cl)cc2)C2=C(C(=O)CC(C)(C)C2)C1c1ccc(N2CCOCC2)cc1 (centres undefined),93.6% (inactive)
14,CN(C(=O)c1ccc(C(C)(C)C)cc1)c1sc2c(c1C#N)CCC(=O)C2,62.6% (inactive)
15,Cc1cc(C)nc(SCC(=O)Nc2ccc(S(N)(=O)=O)cc2)n1,98.5% (inactive)
16,COc1ccc2[nH]c(O)c(N=NC(=O)c3cc(-c4ccc(C)cc4)nc4ccccc34)c2c1,90.6% (inactive)
17,O=C1Nc2ccc(Cl)cc2/C1=C/c1cccc(OCc2ccccn2)c1,-21.3% (active)
18,Nc1nc(-c2ccccc2)cs1,63.4% (inactive)
19,COc1ccc2c3nc4cc(C)c(C)cc4nc3n(CCN(C)C)c2c1,12.1% (inactive)

row,Compound,growth
1,O=C(c1ccc(Cl)cc1)C1[C@H](c2ccc(Br)cc2)[C@@H](c2ccccc2)NC12C(=O)Nc1ccc(Cl)cc12 (some centres undefined),-85.6% (active)
2,CC(=O)Nc1ccc(-c2cn(-c3cccc(C(=O)Nc4ccc(Cl)c(C(F)(F)F)c4)c3)nn2)cn1,-72.8% (active)
3,COc1ccc2nc(Cl)c(-c3cc(-c4ccccc4)nc(N)n3)cc2c1,27.1% (inactive)
4,CN1CCN(c2ccc(Nc3nc(NCCCNC(=O)C4CCCCC4)c4sccc4n3)cc2)CC1,81.6% (inactive)
5,COc1ccc(NC(=O)CSc2nnc(-c3ccc4nc(-c5ccc(Cl)cc5)[nH]c4c3)o2)cc1,80.3% (inactive)
6,CCCCCc1ccc(S(=O)(=O)Nc2cc(-c3csc(N(C)C(C)=O)n3)ccc2N2CCN(C)CC2)cc1,37.4% (inactive)
7,COc1ccc(NC(=O)Nc2ccc(OCC(=O)N=Nc3c(O)[nH]c4ccc([N+](=O)[O-])cc34)cc2)cc1,62.7% (inactive)
8,O=S(=O)(Nc1ncccn1)c1ccc(-n2c(-c3ccccc3)nc(-c3ccccc3)c2-c2ccccc2)cc1,87.8% (inactive)
9,O=c1oc2ccc(-c3ccc(F)cc3F)cc2c(=O)n1-c1ccc(Cl)c(C(F)(F)F)c1,-18.8% (active)
10,CN1CCN(Cc2ccc(C(=O)Nc3cccc(Nc4ccc5c(O)cccc5n4)c3)cc2C(F)(F)F)CC1,41.3% (inactive)
11,O=C(c1ccc(-n2c(=O)[nH]c3ccccc3c2=O)cc1)N1CCOCC1,99.6% (inactive)
12,Cc1ccc(C(=O)Nc2ccc(-n3c(C)nc4c(cnn4-c4ccccc4)c3=O)cc2)cc1,54.8% (inactive)
13,O=C(Nc1ccccc1)Nc1nc2ccccc2s1,72.1% (inactive)
14,COc1cc2c(c(OC)c1OC)C(=O)CC(c1cccc(NC(=O)c3cccc(N)c3)c1)O2 (centres undefined),86.7% (inactive)
15,CCN1CCN(Cc2ccc(C(=O)Nc3cccc(-c4cn(-c5ccc6oc(=O)ccc6c5)nn4)c3)cc2C(F)(F)F)CC1,-82.1% (active)
16,CCOC(=O)C1NN(c2ccc(S(N)(=O)=O)cc2)c2nc3nc(-c4cccs4)cc(-c4cccs4)c3c(=O)n21 (centres undefined),5.85% (active)
17,O=c1c2ccccc2nc(COc2ccccc2)n1/N=C/c1ccc(N2CCCC2)cc1,105% (inactive)
18,COc1ccc(-c2ccc(/C=N/NC(=O)c3[nH]c4ccc(Br)cc4c3-c3ccccc3)s2)cc1,105% (inactive)
